Experimental data taken from PubChem BioAssay (NCI).
This is part of a sample that, as a whole, favours compounds with a hit. Of some 79,000 tested, about 15% had one in any assay. A number with no mark means an inactive call. Activity calls are given as the source filed them. Cut-off read from the data, not from the text of the source: active = growth inhibition above about 70%; inactive = the rest.

Experiment: NCI Yeast Anticancer Drug Screen. Data for the sgs1 mgt1 strain (AID 161);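 note: 0% = growth of cultures given vehicle only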
Conditions: S. cerevisiae sgs1 mgt1 strain, at 50.0 µM, hits give high values
Outline: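 Inhibition of yeast growth, normalised to vehicle-treated controls, is reported for a strain bearing genetic alterations in DNA damage repair.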

Row | SMILES | growth inhibition
1 | COc1cc2c3c(c1OC)-c1cc4c(cc1CC3(C#N)N(C(=O)c1ccccc1)CC2)OCO4 (stereo not given) | -29.2%
2 | CN1CCN(C(=O)NC(C)(C)C)CC1 | -8.35%
3 | COC(=O)C1(Cc2ccc3c(c2)CCC3)Cc2cc3c(cc2C1)CCC3 | -40.2%
4 | CCOC(=O)/C=C(/C)c1ccccc1 | 6.9%
5 | CNc1ncn(-c2c(C)cccc2C)c(=O)n1 | 8.85%

Experiment: NCI Yeast Anticancer Drug Screen. Data for the cln2 rad14 strain (AID 165);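 note: 0% = growth equal to vehicle treated cultures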
Conditions: S. cerevisiae cln2 rad14 strain, at 50.0 µM, hits give high values
Outline: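 cln2 rad14 yeast strain; compound exposure; growth inhibition read vs vehicle controls.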

Row | SMILES | growth inhibition
6 | COc1ccc(C(=O)c2cc3c(ccc4ccccc43)oc2=O)cc1 | 2.85%
7 | CC(C)NC(=O)OCc1c(COC(=O)NC(C)C)c(S(=O)(=O)c2ccccc2)n2c1CCC2 | 4.7%
8 | Cc1ccnc(NC(=O)Nc2ccccc2Cl)c1 | 3.15%
9 | c1ccc2c(c1)NC(N1CCCCC1)=Nc1ncncc1-2 | -15.1%
10 | O=S(O)CCCSSSCCCS(=O)O | 37%
11 | CC(=O)c1ccccc1C(=O)O | 7.6%
12 | CC1(O)OC(=O)c2ccc3ccccc3c21 (stereo not given) | 14.9%
13 | CC(=O)CC(=O)Nc1cccc(C)n1 | 3.8%
14 | CCCCCCCCCC(=O)Oc1cccc2onc(C)c12 | -7.8%
15 | Cc1ccc(C(C)C)c(OC(=O)NCCCCCCNC(=O)Oc2cc(C)ccc2C(C)C)c1 | 11.1%
16 | CC1(C)CCC23CCC4(C)C(CCC5C6(C)CCC(=O)C(C)(C)C6CCC54C)C2C1OC3 (stereo not given) | 20.9%
17 | CN(C)S(=O)(=O)c1ccc(CCc2ccc(S(=O)(=O)N(C)C)cc2)cc1 | 5.9%
18 | CC(=O)CC(C)(C)NC(=S)NCCO | -29.4%
19 | C[n+]1c(/C=C/C=C/c2ccccc2)oc2ccccc21 | -11.2%
20 | C/C(=C\Cc1cc(O)c(C)cc1O)CC/C=C(\C)Cc1cc(C)co1 | 17.9%
21 | CCC(=O)Oc1ccc([N+](=O)[O-])cc1[N+](=O)[O-] | 26.6%
22 | O=[N+]([O-])c1ccc(N/N=C2\C=C(c3ccccc3)C(c3ccccc3)C2)c([N+](=O)[O-])c1 (stereo not given) | 23.1%
23 | CC1=C(C(=O)CC(=O)C(=O)Nc2ccc(C)cc2C)Sc2ccccc2N1 | -9.8%
24 | CCCCCCCCCCCCCCCC(=O)O | -2.9%
25 | CCC1(N=[N+]=[N-])C(=O)c2ccccc2N(c2ccccc2)C1=O (stereo not given) | 2.75%

Row | SMILES | growth inhibition
26 | Cc1[nH]c(=O)nc(CC(O)(c2ccccc2)c2ccccc2)c1-c1ccccc1 | 14.2%
27 | Cc1ccc(-n2c(C)n[nH]c2=O)cc1 | 8%
28 | O=C1/C(=C/c2ccc(O)cc2)CCC1CNc1ccc(Cl)cc1 (stereo not given) | 18.1%
29 | CCOC(=O)C1=C(Nc2ccc(Cl)cc2Cl)OC/C1=N\NS(=O)(=O)c1ccc(C)cc1 | -8.6%
30 | CCCc1cc(C)cc(N=Cc2ccccc2)c1O | 97.8% (active)
31 | CCCCCCCCCCS(=O)(=O)CC(=O)O | -12.7%
32 | c1ccc2c(c1)ncc1cccn12 | 3.45%
33 | CN1CC(O)CN(C)C1=S | -34.6%
34 | COc1ccc(NC(=O)CC(=O)N2N=C(N(CCC#N)c3ccc(Cl)cc3)CC2c2ccccc2)cc1 (stereo not given) | 7.5%
35 | O=c1[nH]c2nc3ccccc3c(=O)n2/c1=C/c1ccco1 | 20.2%
36 | CCN1CCCC1CO (stereo not given) | 0.1%
37 | NCCN1C(=O)c2ccccc2C1(O)c1ccc(Cl)cc1 (stereo not given) | -4.6%
38 | CC(=O)Nc1nc(C)c(CCCOc2ccc([N+](=O)[O-])cc2)c(Cl)n1 | 1.4%
39 | O=c1[nH]c2cc([N+](=O)[O-])ccc2c2ccc(Cl)cc12 | 2.75%
40 | CSc1nc(N)c(NS(=O)(=O)c2ccc([N+](=O)[O-])cc2)c(=O)[nH]1 | -3.95%
41 | COc1cc2c3c(c1OC)-c1cc4c(cc1CC3(C#N)N(C(=O)c1ccccc1)CC2)OCO4 (stereo not given) | -5.35%
42 | CN1CCN(C(=O)NC(C)(C)C)CC1 | -88.8%
43 | COC(=O)C1(Cc2ccc3c(c2)CCC3)Cc2cc3c(cc2C1)CCC3 | 15.8%
44 | CCOC(=O)/C=C(/C)c1ccccc1 | 0.7%
45 | CNc1ncn(-c2c(C)cccc2C)c(=O)n1 | -15.8%

Experiment: NCI Yeast Anticancer Drug Screen. Data for the bub3 strain (AID 167)
Conditions: S. cerevisiae bub3 mutant strain, at 50.0 µM, hits give high values
Outline: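 Steps: expose the mutant yeast strain to compound; grow alongside vehicle-treated cultures; measure growth; express inhibition against the vehicle cultures.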

Row | SMILES | growth inhibition
46 | COc1ccc(C(=O)c2cc3c(ccc4ccccc43)oc2=O)cc1 | 23.9%
47 | CC(C)NC(=O)OCc1c(COC(=O)NC(C)C)c(S(=O)(=O)c2ccccc2)n2c1CCC2 | 1.35%
48 | Cc1ccnc(NC(=O)Nc2ccccc2Cl)c1 | 21%
49 | c1ccc2c(c1)NC(N1CCCCC1)=Nc1ncncc1-2 | -1.7%
50 | O=S(O)CCCSSSCCCS(=O)O | 20%
51 | CC(=O)c1ccccc1C(=O)O | 6.25%
52 | CC1(O)OC(=O)c2ccc3ccccc3c21 (stereo not given) | -20.8%
53 | CC(=O)CC(=O)Nc1cccc(C)n1 | 6.25%
54 | CCCCCCCCCC(=O)Oc1cccc2onc(C)c12 | -13.5%
55 | Cc1ccc(C(C)C)c(OC(=O)NCCCCCCNC(=O)Oc2cc(C)ccc2C(C)C)c1 | -7.2%
56 | CC1(C)CCC23CCC4(C)C(CCC5C6(C)CCC(=O)C(C)(C)C6CCC54C)C2C1OC3 (stereo not given) | -0.7%
57 | CN(C)S(=O)(=O)c1ccc(CCc2ccc(S(=O)(=O)N(C)C)cc2)cc1 | 6.35%
58 | CC(=O)CC(C)(C)NC(=S)NCCO | -8.85%
59 | C[n+]1c(/C=C/C=C/c2ccccc2)oc2ccccc21 | 5.8%
60 | C/C(=C\Cc1cc(O)c(C)cc1O)CC/C=C(\C)Cc1cc(C)co1 | -1.3%
61 | CCC(=O)Oc1ccc([N+](=O)[O-])cc1[N+](=O)[O-] | -0.5%
62 | O=[N+]([O-])c1ccc(N/N=C2\C=C(c3ccccc3)C(c3ccccc3)C2)c([N+](=O)[O-])c1 (stereo not given) | 96.8% (active)
63 | CC1=C(C(=O)CC(=O)C(=O)Nc2ccc(C)cc2C)Sc2ccccc2N1 | 6.2%
64 | CCCCCCCCCCCCCCCC(=O)O | -29.8%
65 | CCC1(N=[N+]=[N-])C(=O)c2ccccc2N(c2ccccc2)C1=O (stereo not given) | -0.95%

Row | SMILES | growth inhibition
66 | Cc1[nH]c(=O)nc(CC(O)(c2ccccc2)c2ccccc2)c1-c1ccccc1 | -6.05%
67 | Cc1ccc(-n2c(C)n[nH]c2=O)cc1 | -4.3%
68 | O=C1/C(=C/c2ccc(O)cc2)CCC1CNc1ccc(Cl)cc1 (stereo not given) | 5.55%
69 | CCOC(=O)C1=C(Nc2ccc(Cl)cc2Cl)OC/C1=N\NS(=O)(=O)c1ccc(C)cc1 | -2.45%
70 | CCCc1cc(C)cc(N=Cc2ccccc2)c1O | 97% (active)
71 | CCCCCCCCCCS(=O)(=O)CC(=O)O | -8.3%
72 | c1ccc2c(c1)ncc1cccn12 | 7.7%
73 | CN1CC(O)CN(C)C1=S | -7.9%
74 | COc1ccc(NC(=O)CC(=O)N2N=C(N(CCC#N)c3ccc(Cl)cc3)CC2c2ccccc2)cc1 (stereo not given) | 2.05%
75 | O=c1[nH]c2nc3ccccc3c(=O)n2/c1=C/c1ccco1 | 23.1%
76 | CCN1CCCC1CO (stereo not given) | -4.35%
77 | NCCN1C(=O)c2ccccc2C1(O)c1ccc(Cl)cc1 (stereo not given) | -14.9%
78 | CC(=O)Nc1nc(C)c(CCCOc2ccc([N+](=O)[O-])cc2)c(Cl)n1 | 27.1%
79 | O=c1[nH]c2cc([N+](=O)[O-])ccc2c2ccc(Cl)cc12 | 6.5%
80 | CSc1nc(N)c(NS(=O)(=O)c2ccc([N+](=O)[O-])cc2)c(=O)[nH]1 | 10.1%
81 | COc1cc2c3c(c1OC)-c1cc4c(cc1CC3(C#N)N(C(=O)c1ccccc1)CC2)OCO4 (stereo not given) | 15.1%
82 | CN1CCN(C(=O)NC(C)(C)C)CC1 | -1.9%
83 | COC(=O)C1(Cc2ccc3c(c2)CCC3)Cc2cc3c(cc2C1)CCC3 | -0.35%
84 | CCOC(=O)/C=C(/C)c1ccccc1 | -2.7%
85 | CNc1ncn(-c2c(C)cccc2C)c(=O)n1 | -2.65%
